According to PubChem BioAssay AID1159580 (chemical genetic matrix, 2015):
The campaign covered roughly 5,500 compounds. About 2,000 (36%) were called active. Not shown: some 18% with an inconclusive outcome. No stated cut-off is given here; in the data, active means normalized growth mostly below about 0.91 (no sharp cut-off); inconclusive means no clear call, values can overlap the other calls; inactive means mostly above about 0.92. The list shows a part of the results.

Assay: chemical genetic growth profiling, strain panel (AID 1159580);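 further: tested at 20 µM; growth read once vehicle control cultures reached saturation at 30 °C; 1 = growth at the plate median or of vehicle wells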
Settings: growth OD
[1] = S. cerevisiae deletion strains, locus YAL013W, strain DEP1, stronger effect = lower value
[2] = S. cerevisiae deletion strains, locus YBR229C, strain ROT2, stronger effect = lower value
[3] = S. cerevisiae deletion strains, locus YDL101C, strain DUN1, stronger effect = lower value
[4] = S. cerevisiae deletion strains, locus YDR150W, strain NUM1, stronger effect = lower value
[5] = S. cerevisiae deletion strains, locus YEL061C, strain CIN8, stronger effect = lower value
[6] = S. cerevisiae deletion strains, locus YGR078C, strain PAC10, stronger effect = lower value
[7] = S. cerevisiae deletion strains, locus YHR030C, strain SLT2, stronger effect = lower value
[8] = S. cerevisiae deletion strains, locus YHR087W, strain rtc3, stronger effect = lower value
[9] = S. cerevisiae deletion strains, locus YJL187C, strain SWE1, stronger effect = lower value
[10] = S. cerevisiae deletion strains, locus YJR043C, strain POL32, stronger effect = lower value
[11] = S. cerevisiae deletion strains, locus YJR075W, strain HOC1, stronger effect = lower value
[12] = S. cerevisiae deletion strains, locus YLR039C, strain RIC1, stronger effect = lower value
[13] = S. cerevisiae deletion strains, locus YLR058C, strain SHM2 (second series), stronger effect = lower value
[14] = S. cerevisiae deletion strains, locus YLR085C, strain ARP6, stronger effect = lower value
[15] = S. cerevisiae deletion strains, locus YLR262C, strain YPT6, stronger effect = lower value
[16] = S. cerevisiae deletion strains, locus YML094W, strain GIM5, stronger effect = lower value
[17] = S. cerevisiae deletion strains, locus YMR219W, strain ESC1, stronger effect = lower value
[18] = S. cerevisiae deletion strains, locus YMR263W, strain SAP30, stronger effect = lower value
[19] = S. cerevisiae deletion strains, locus YMR307W, strain GAS1, stronger effect = lower value
[20] = S. cerevisiae deletion strains, locus YNL153C, strain GIM3, stronger effect = lower value
[21] = S. cerevisiae deletion strains, locus YNL298W, strain CLA4 (second series), stronger effect = lower value
[22] = S. cerevisiae deletion strains, locus YNL322C, strain KRE1, stronger effect = lower value
[23] = S. cerevisiae deletion strains, locus YNR030W, strain Alg12, stronger effect = lower value
[24] = S. cerevisiae deletion strains, locus YPL055C, strain LGE1, stronger effect = lower value
[25] = S. cerevisiae deletion strains, locus YPL241C, strain CIN2, stronger effect = lower value
[26] = S. cerevisiae deletion strains, locus YPR135W, strain CTF4, stronger effect = lower value

Measured: normalized growth

CCCc1cc(C(=O)Nc2ccc(N(CC)CC)cc2)nn1-c1ccccc1
inactive: [1] 0.98 | [2] 0.983 | [3] 0.981 | [4] 0.966 | [6] 0.975 | [8] 0.981 | [9] 0.991 | [10] 0.973 | [11] 0.967 | S. cerevisiae deletion strains, locus YKL190W, strain CNB1, stronger effect = lower value 0.96 | [12] 1 | [13] 0.982 | [14] 0.813 | [15] 0.915 | [16] 0.911 | [17] 0.999 | [18] 0.991 | [20] 0.987 | [21] 0.884 | [22] 0.991 | [23] 0.89 | [24] 0.973 | [25] 0.92 | [26] 0.718 | S. cerevisiae strains, strain wild type, stronger effect = lower value 0.922
active: S. cerevisiae deletion strains, locus YDL134C, strain PPH21, stronger effect = lower value 0.873 | [5] 0.895 | [7] 0.276 | [19] 0.275 | S. cerevisiae deletion strains, locus YOL006C, strain TOP1, stronger effect = lower value 0.626

O=C(NC(c1ccccc1)C(N=Cc1ccccc1)c1ccccc1)c1ccccc1 (stereo not drawn)
inactive: [1] 1 | [2] 1.02 | S. cerevisiae deletion strains, locus YCL061C, strain MRC1, stronger effect = lower value 1.02 | [3] 1 | [4] 0.959 | [5] 1.03 | [6] 1.01 | S. cerevisiae deletion strains, locus YGR229C, strain SMI1, stronger effect = lower value 1.02 | [7] 1.05 | [8] 1 | [9] 1.02 | [10] 1.02 | [11] 1.01 | [12] 1.04 | [13] 1.03 | [14] 1.03 | [15] 1.1 | [16] 1.01 | [17] 1.01 | [18] 0.978 | [19] 0.999 | [20] 0.998 | [21] 1.05 | [22] 1 | [23] 1.02 | [24] 0.917 | [25] 1.01 | [26] 1.01
